Results taken from PubChem BioAssay AID2098 (Broad Institute, 2009).
The campaign covered roughly 300,000 compounds. About 2,300 (0.77%) were called active.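 The calls were made as follows: active = more than half of replicate wells show activity change below -50%, luminescence cut by over half; inconclusive = some wells, but at most half, below -50%; inactive = no replicate well below -50%.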 The entries come from a sample that favours actives as a whole.

assay: HSF1 inhibitors in luciferase reporter cells, primary screen, cell-based, NIH3T3, luminescence (AID 2098); conditions: NIH3T3-HGL HSE-luciferase, MG132-induced, luminescence 8 h; stronger effect = lower value; screened at 7.5 µM (by protocol);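 also: luciferase reports HSF-1 transcriptional activity via heat shock element; 0% = median of DMSO wells and -100% = zero luminescence signal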

Activity change, negative = inhibition, inactive:
O=C(Cn1c(N2CCN(C/C=C/c3ccccc3)CC2)nc2ccccc21)c1ccccc1 -0.086%
Cc1cc(C)c(SCCc2ccncc2)c(C)c1 -16.4%
O=C(c1ccc(Cl)cc1)c1ccc(OCC(O)CN2CCCCC2)cc1 (stereo not given) -7.88%
C=C1CCN([C@@H](Cc2ccccc2)C(=O)N2CCOCC2)S(=O)(=O)c2ccccc21 -0.215%
COc1ccc(C(=O)c2c3ccc([N+](=O)[O-])cc3[n+]([O-])n2CCCN)cc1 13.3%
COc1ccc(C2=NN(c3nc4ccccc4s3)C(=O)C2)cc1 1.26%
CCC1Nc2ncnc(N3CCN(c4ccccc4)CC3)c2N(Cc2ccc(Cl)cc2)C1=O (stereo not given) 11.2%
CCN1CCN(C(=O)/C=C\C(=O)O)CC1 -4.12%
CC(C)CN(C(=O)c1ccc2c(c1)OCO2)C1CCS(=O)(=O)C1 (stereo not given) 1.63%
O=C(c1noc2c1CCCC2)N1CCc2ccccc2C1 12.4%
Cn1c(=S)sc2ccc3ccccc3c21 -1.53%
COC(=O)c1ccc(OCC(O)CN(CCO)CC(O)Cn2ccc3ccccc32)cc1 (stereo not given) -1.93%
O=C1COc2ccc(S(=O)(=O)Nc3ccc(OC(F)(F)F)cc3)cc2N1 2.92%
COc1ccc(Nc2cc(Cl)ccc2C(=O)O)cn1 0.861%
COc1ccc(S(=O)(=O)NCC(c2ccco2)N2CCOCC2)cc1 (stereo not given) 5.28%
CN(Cc1ccccc1F)C(=O)C(Cc1ccccc1)NC(=O)c1ccccc1 (stereo not given) 1.87%
Cc1ccc(C)c(NC(=S)NCC(c2cccnc2)N2CCOCC2)c1 (stereo not given) -6.11%
Nc1ccc(C(=O)N2CCN(S(=O)(=O)c3ccc(Cl)cc3)CC2)cc1[N+](=O)[O-] 3.46%
Cc1nc(-c2ccc(F)cc2)c(CC(=O)Nc2cccc(S(=O)(=O)N3CCOCC3)c2)s1 4.76%
COc1ccc(/C=N/NC(=O)c2ccccc2)cc1OS(=O)(=O)c1ccccc1 4.64%

Activity change, negative = inhibition, active:
COc1ccc(/C=C2/S/C(=N/N=C3\CC4CCC3(C)C4(C)C)NC2=O)cc1 (stereo not given) -80.6%
Brc1ccc(C2=CC(c3ccco3)n3ncnc3N2)cc1 (stereo not given) -56.9%
CCOc1ccccc1NS(=O)(=O)c1c[nH]c(C(=O)OC)c1 -51.6%
O=C(CSc1ccccc1F)NC1CCS(=O)(=O)C1 (stereo not given) -68.8%
CCOC(=O)/C(=C\c1ccc([N+](=O)[O-])cc1)C(=O)c1cc(C(C)=O)c(Nc2ccccc2)s1 -93.6%
